Data taken from PubChem BioAssay (NCI).
The panel holds about 83,000 compounds, 20% with a hit somewhere; the sample as a whole holds those more often.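 Single-concentration screen, 48 h exposure, 96-well plates. Endpoint: percent growth. Below 10 = active.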 Unmarked numbers belong to inactive results. Activity calls are given as the source filed them.

The molecules below were run on NCI-H322M lung (assay: NCI-60 one-dose screen, 48 h (100 = growth as untreated, 0 = no growth, -100 = all killed)). Details: 10 µM unless noted.
With `CCOC(=O)[C@H](CSSc1ncnc2cc[nH]c12)NC(=O)[C@@H](C)c1ccc2cc(OC)ccc2c1` the growth was 10.7%. `CC(C)C[C@H](NC(=O)Cn1ccc(NCc2ccccc2)cc1=O)B(O)O` was tested, and the growth was 91.3%. Molecule `COc1ccc(C(=O)c2cc(OC)c(OC)c(OC)c2)cc1/C=C/C(=O)c1ccc(O)cc1` has a growth of 70.7%. Work on `Cc1cccc(NC(=O)c2sc3nc4c(cc3c2N)CCC4)c1C` yielded a growth of 40.1%. `COc1cc(-c2cc(/C=C3\CCCCC3=O)[nH]n2)cc(OC)c1OC` was tested, and the growth was 95.3%. With `COc1cccc(C2CC(=O)Nc3c2c(C)nn3-c2nc3ccccc3[nH]2)c1OC` (stereo not drawn) the growth was 60%. With `CCNC(=O)C1CCCN1C(=O)C(CCCN=C(N)N)NC(=O)C(CC(C)C)NC(=O)C(CC(C)C)NC(=O)C(Cc1ccc(O)cc1)NC(=O)C(CO)NC(=O)C(Cc1c[nH]c2ccccc12)NC(=O)C(Cc1cnc[nH]1)NC(=O)C1CCC(=O)N1` (stereo not drawn) the growth was 119%. `COc1ccc(-c2nc3sccn3c2-c2ccnc(NCCCNS(=O)(=O)c3ccc(F)cc3)n2)cc1` was tested, and the growth was 41.2%. Work on `CCCCCC(=O)OCc1ccccc1` yielded a growth of 102%. In the case of `CN(C)c1nc(N)c(N=O)c(N)n1`, the growth is reported as 111%. With `COc1ccc(Cn2cc(COc3cc(/C=C/C(=O)c4cc(OC)c(OC)c(OC)c4)ccc3OC)nn2)cc1` the growth was 52.4%. In the case of `CCOC(=O)C(Cc1ccccc1)n1c(O)c(C=Nc2ccc(C(=O)OCCN(CC)CC)cc2)sc1=O` (stereo not drawn), the growth is reported as 94.4%. `COc1cc(Cn2c(SCC(=O)Nc3ccc(Cl)cc3)nc3ccccc3c2=O)cc(OC)c1OC` was tested, and the growth was 64.4%. With `Cc1ccc(S(=O)(=O)NCCCNc2nccc(-c3c(-c4ccccc4)nc4sccn34)n2)cc1` the growth was 78.4%. For `Cc1cc(-c2ccccc2)c(C)n1Cc1ccc(Cl)cc1`, the growth was 68.1%. For `CN(C)c1ccc(C2CC(c3ccccc3)=NN2/C=C2\SC(=O)NC2=O)cc1` (stereo not drawn), the growth was 87.4%. In the case of `C=C1C(=O)O[C@H]2[C@H]1CC/C(COC(=O)NCCc1ccc(OC)cc1)=C\CC[C@@]1(C)O[C@@H]21`, the growth is reported as 88.4%. For `O=C(CCCn1c(=O)c2sc3ccccc3c2n2nnc(-c3ccccc3)c12)NCCc1cnc[nH]1`, the growth was -13.7% (active). Molecule `O=C1c2ccccc2C(=O)c2c1oc1oc3c(c(=O)c21)c(=O)n(-c1ccccc1)c1ccccc31` has a growth of 63.5%. `COc1ccc(Cn2c(SC)nc(=O)n(Cc3ccc(Cl)cc3)c2=O)cc1` showed a growth of 90.2%. In the case of `COc1cc(CNC(=O)CCSc2nc3ccccc3c(=O)n2Cc2cc(OC)c(OC)c(OC)c2)cc(OC)c1OC`, the growth is reported as 60.1%. In the case of `O=C(COc1ccccc1)N1N=C(c2ccc(Cl)cc2)CC1c1c[nH]c2ccccc12` (stereo not drawn), the growth is reported as 86.4%. With `CC(=O)n1cc([C@H]2CC[C@H](c3cn(C(C)=O)c4ccccc34)c3c2[nH]c2ccccc32)c2ccccc21` the growth was 77.6%. For `CCN(CC)CCCC(C)N=c1cc(Nc2cc(=NC(C)CCCN(CC)CC)c3cc(OC)ccc3o2)oc2ccc(OC)cc12` (stereo not drawn), the growth was -38.4% (active). Molecule `CC1(C)OC2COC3(C(=O)O)OC(C)(C)OC3C2O1` (stereo not drawn) has a growth of 98.6%. `Cc1ccc(Cn2c(-c3nonc3N)nc3ccccc32)cc1` was tested, and the growth was 86%. `COc1cc2nc(N3CCC[C@@H](NC4=CC(=O)c5ccccc5C4=O)C3)nc(N)c2cc1OC` was tested, and the growth was -65.3% (active). With `O=C(Nc1ccc(Cl)cc1)c1cc(-c2ccc(F)cc2)c2sc(=O)[nH]c2n1` the growth was 13.2%. For `Cc1cc(C)c(S(=O)(=O)N2CCN(c3cc4c(cc3F)c(=O)c(C(=O)O)cn4C3CC3)CC2)c(C)c1`, the growth was 74.7%. `O=C(CCCn1c2c(sc3ccccc32)c(=O)n2nnc(-c3ccccc3)c12)NCCc1cnc[nH]1` was tested, and the growth was -34.1% (active). `COc1ccc2c(c1)NC(=O)CN2c1nc(NC2CC2)nc2ccccc12` gave a growth of 40.7%. `C=C1C(=O)O[C@H]2[C@H](O)[C@@H](C)CCC/C(C)=C/CC[C@@]3(C)O[C@@H]3C[C@@H]12` showed a growth of 81%. `COc1ccc(/C=C/C(=O)c2cc(OC)c(OC)c(OC)c2)cc1OCc1cn(Cc2ccc(F)cc2)nn1` gave a growth of 33.6%. `O=C(CCC(=O)OC1CCCC1)OC1CCCC1` was tested, and the growth was 97%. `CCN(C(=O)c1cc2ncccc2[nH]1)[C@H]1CCC[C@@H](NCc2cccc(F)c2)C1` showed a growth of 80.6%. `CCCCCCCCCCCCCCCCC(Br)C(=O)O` (stereo not drawn) showed a growth of 115%. For `COc1cc2nc(Cl)nc(NCCO)c2cc1OC`, the growth was 105%. `CCOC(=O)C1=C(CSC(=S)N(C2CCCCC2)C2CCCCC2)N(C)C(=O)NC1c1ccccc1` (stereo not drawn) was tested, and the growth was 91.9%. Molecule `CC1=C(C#N)C(C)(C)C(C#N)=C(C)N1` has a growth of 109%.

These molecules were tested on HOP-62 NSCLC in the same assay as above. Details: 10 µM unless noted.
`CCOC(=O)[C@H](CSSc1ncnc2cc[nH]c12)NC(=O)[C@@H](C)c1ccc2cc(OC)ccc2c1` gave a growth of 23.2%. Work on `CC(C)C[C@H](NC(=O)Cn1ccc(NCc2ccccc2)cc1=O)B(O)O` yielded a growth of 44.9%. For `COc1ccc(C(=O)c2cc(OC)c(OC)c(OC)c2)cc1/C=C/C(=O)c1ccc(O)cc1`, the growth was 88.9%. In the case of `Cc1cccc(NC(=O)c2sc3nc4c(cc3c2N)CCC4)c1C`, the growth is reported as 35.6%. `COc1cc(-c2cc(/C=C3\CCCCC3=O)[nH]n2)cc(OC)c1OC` showed a growth of 99.3%. `COc1cccc(C2CC(=O)Nc3c2c(C)nn3-c2nc3ccccc3[nH]2)c1OC` (stereo not drawn) was tested, and the growth was 57.4%. `CCNC(=O)C1CCCN1C(=O)C(CCCN=C(N)N)NC(=O)C(CC(C)C)NC(=O)C(CC(C)C)NC(=O)C(Cc1ccc(O)cc1)NC(=O)C(CO)NC(=O)C(Cc1c[nH]c2ccccc12)NC(=O)C(Cc1cnc[nH]1)NC(=O)C1CCC(=O)N1` (stereo not drawn) was tested, and the growth was 96.8%. With `COc1ccc(-c2nc3sccn3c2-c2ccnc(NCCCNS(=O)(=O)c3ccc(F)cc3)n2)cc1` the growth was 30.9%. For `CCCCCC(=O)OCc1ccccc1`, the growth was 97%. With `CN(C)c1nc(N)c(N=O)c(N)n1` the growth was 107%. `COc1ccc(Cn2cc(COc3cc(/C=C/C(=O)c4cc(OC)c(OC)c(OC)c4)ccc3OC)nn2)cc1` was tested, and the growth was 19.2%. `CCOC(=O)C(Cc1ccccc1)n1c(O)c(C=Nc2ccc(C(=O)OCCN(CC)CC)cc2)sc1=O` (stereo not drawn) showed a growth of 103%. For `COc1cc(Cn2c(SCC(=O)Nc3ccc(Cl)cc3)nc3ccccc3c2=O)cc(OC)c1OC`, the growth was 54%. `Cc1ccc(S(=O)(=O)NCCCNc2nccc(-c3c(-c4ccccc4)nc4sccn34)n2)cc1` was tested, and the growth was 124%. With `Cc1cc(-c2ccccc2)c(C)n1Cc1ccc(Cl)cc1` the growth was 55.4%. Molecule `CN(C)c1ccc(C2CC(c3ccccc3)=NN2/C=C2\SC(=O)NC2=O)cc1` (stereo not drawn) has a growth of 94.5%. In the case of `C=C1C(=O)O[C@H]2[C@H]1CC/C(COC(=O)NCCc1ccc(OC)cc1)=C\CC[C@@]1(C)O[C@@H]21`, the growth is reported as 62.6%. For `O=C(CCCn1c(=O)c2sc3ccccc3c2n2nnc(-c3ccccc3)c12)NCCc1cnc[nH]1`, the growth was -59.8% (active). `O=C1c2ccccc2C(=O)c2c1oc1oc3c(c(=O)c21)c(=O)n(-c1ccccc1)c1ccccc31` showed a growth of 36.1%. For `COc1ccc(Cn2c(SC)nc(=O)n(Cc3ccc(Cl)cc3)c2=O)cc1`, the growth was 94.6%. `COc1cc(CNC(=O)CCSc2nc3ccccc3c(=O)n2Cc2cc(OC)c(OC)c(OC)c2)cc(OC)c1OC` showed a growth of 29.3%. Molecule `O=C(COc1ccccc1)N1N=C(c2ccc(Cl)cc2)CC1c1c[nH]c2ccccc12` (stereo not drawn) has a growth of 66.6%. Molecule `CC(=O)n1cc([C@H]2CC[C@H](c3cn(C(C)=O)c4ccccc34)c3c2[nH]c2ccccc32)c2ccccc21` has a growth of 70.7%. For `CCN(CC)CCCC(C)N=c1cc(Nc2cc(=NC(C)CCCN(CC)CC)c3cc(OC)ccc3o2)oc2ccc(OC)cc12` (stereo not drawn), the growth was -41.6% (active). `CC1(C)OC2COC3(C(=O)O)OC(C)(C)OC3C2O1` (stereo not drawn) was tested, and the growth was 91.2%. With `Cc1ccc(Cn2c(-c3nonc3N)nc3ccccc32)cc1` the growth was 76.5%. `COc1cc2nc(N3CCC[C@@H](NC4=CC(=O)c5ccccc5C4=O)C3)nc(N)c2cc1OC` showed a growth of 94.5%. In the case of `O=C(Nc1ccc(Cl)cc1)c1cc(-c2ccc(F)cc2)c2sc(=O)[nH]c2n1`, the growth is reported as 6.64% (active). For `Cc1cc(C)c(S(=O)(=O)N2CCN(c3cc4c(cc3F)c(=O)c(C(=O)O)cn4C3CC3)CC2)c(C)c1`, the growth was 57.3%. In the case of `O=C(CCCn1c2c(sc3ccccc32)c(=O)n2nnc(-c3ccccc3)c12)NCCc1cnc[nH]1`, the growth is reported as -7.01% (active). Molecule `COc1ccc2c(c1)NC(=O)CN2c1nc(NC2CC2)nc2ccccc12` has a growth of 31.7%. `C=C1C(=O)O[C@H]2[C@H](O)[C@@H](C)CCC/C(C)=C/CC[C@@]3(C)O[C@@H]3C[C@@H]12` was tested, and the growth was 96.3%. With `COc1ccc(/C=C/C(=O)c2cc(OC)c(OC)c(OC)c2)cc1OCc1cn(Cc2ccc(F)cc2)nn1` the growth was 4.52% (active). In the case of `O=C(CCC(=O)OC1CCCC1)OC1CCCC1`, the growth is reported as 109%. For `CCN(C(=O)c1cc2ncccc2[nH]1)[C@H]1CCC[C@@H](NCc2cccc(F)c2)C1`, the growth was 105%. For `CCCCCCCCCCCCCCCCC(Br)C(=O)O` (stereo not drawn), the growth was 92.4%. With `COc1cc2nc(Cl)nc(NCCO)c2cc1OC` the growth was 114%. `CCOC(=O)C1=C(CSC(=S)N(C2CCCCC2)C2CCCCC2)N(C)C(=O)NC1c1ccccc1` (stereo not drawn) gave a growth of 63.1%. Work on `CC1=C(C#N)C(C)(C)C(C#N)=C(C)N1` yielded a growth of 109%.
